Bioassay records deposited in PubChem BioAssay by National Center for Advancing Translational Sciences (NCATS).
Shiga inhibitor: Shiga toxin inhibition. Vero cells, Shiga toxin protein synthesis inhibition reporter. inhibition, % at 38.7 µM. hit rate 9.2% among 290,000. AID 2315; in the data active = inhibition mostly above about 28%, no sharp cut-off; inactive = mostly below about 43%
SARS PLpro yeast: SARS-CoV PLP inhibition in yeast; S. cerevisiae expressing SARS-CoV PLpro, growth rescue; hit rate 0.19% among 330,000; Potency, µM (titrated, usually from 32.9 µM), most hits filed as activators; AID 485353; note: nearly all actives have a fitted effect of over 55% in size
Tb PYK inh: inhibitors of Trypanosoma brucei pyruvate kinase; Q57TT1; TbPYK enzyme, Kinase-Glo Plus ATP luminescence, 45 min; Potency, µM (top dose mostly 76.8 µM), usual class: inhibitors; hit rate 0.12% among 410,000; AID 624173; active = well fitted curve in the direction sought with a large enough effect; inconclusive = small, poorly fitted or top-dose-only effect, or another doubt; inactive = no such curve, though single readings can be large; an effect the other way counts as inactive or inconclusive; note: nearly all actives have a fitted effect of over 50% in size
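Screened from lowest to highest concentration, compounds were pinned into TbPYK/substrate mixtures, and ADP (130 uM final) was added. Plates sat at room temperature for 45 min prior to Kinase-Glo Plus detection by luminescence.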
CHX counter: counter-screen for Shiga toxin inhibitors: cycloheximide protein synthesis inhibition. hit rate 12% among 300,000. max response, %. cell reporter, cycloheximide protein synthesis inhibition counterscreen; in the data active = max response mostly above about 13%, no sharp cut-off; inactive = mostly below about 14%; note: read at 38.3 µM for the half of the compounds with a filed dose
NS1 inh: inhibitors of influenza NS1 protein function. hit rate 0.4% among 270,000. Potency, µM (doses to about 46.1 µM); note: actives are rising curves; nearly all actives have a fitted effect of over 50% in size
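Growth recovery, yeast-based: influenza A NS1 expressed in S. cerevisiae causes slow growth, and suppressors are detected by OD600. The parent strain without NS1 is used as positive control.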
LmPK inh: blocks Leishmania mexicana pyruvate kinase activity. Q27686. purified LmPK, Kinase-Glo ATP luminescence, 1 h. Potency, µM (highest dose often 57.5 µM), actives largely listed as inhibitors. hit rate 0.37% among 290,000. AID 1721; active = well fitted curve in the direction sought with a large enough effect; inconclusive = small, poorly fitted or top-dose-only effect, or another doubt; inactive = no such curve, though single readings can be large; an effect the other way counts as inactive or inconclusive
Target sequence (Q27686 whole entry, looked up): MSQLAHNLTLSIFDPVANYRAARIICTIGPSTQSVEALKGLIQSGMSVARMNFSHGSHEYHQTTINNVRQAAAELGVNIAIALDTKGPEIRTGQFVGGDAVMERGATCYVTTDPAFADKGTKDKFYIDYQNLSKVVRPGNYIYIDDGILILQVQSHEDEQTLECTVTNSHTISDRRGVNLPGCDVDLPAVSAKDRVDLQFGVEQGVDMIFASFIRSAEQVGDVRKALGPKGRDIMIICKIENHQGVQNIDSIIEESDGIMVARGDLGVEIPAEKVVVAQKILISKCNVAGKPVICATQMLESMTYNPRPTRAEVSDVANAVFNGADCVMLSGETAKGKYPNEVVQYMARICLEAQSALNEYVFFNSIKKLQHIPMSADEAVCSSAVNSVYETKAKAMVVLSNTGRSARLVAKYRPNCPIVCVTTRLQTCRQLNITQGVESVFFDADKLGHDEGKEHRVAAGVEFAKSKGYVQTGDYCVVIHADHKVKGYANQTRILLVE
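Purified LmPK (0.1 nM) converted ADP (0.1 mM) to ATP with PEP (0.5 mM) in imidazole buffer pH 7.2 with KCl and MgCl2, 1 h at room temperature. ATP was read by Kinase-Glo luminescence; data normalized to uninhibited and no-enzyme controls.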
Numbers stand for hits; 0 = inactive; ? = inconclusive; - = no result shown; + = active, no number; [ ] = dose if it differs, or a comment. The full list was thinned out, with hits kept by preference. Unless noted, calls come from the whole dose curve.

SMILES	Shiga inhibitor	SARS PLpro yeast	Tb PYK inh	CHX counter	NS1 inh	LmPK inh
O=C(COC(=O)c1ccc2[nH]c3c(c2c1)CCCC3)Nc1ccccc1	41.7	0	0	15.7	0	0
Cc1cc(C(=O)N/N=C/c2c[nH]c3ccccc23)cs1	64	0	0	42	0	0
O=C(O)c1cccc2c1C(=O)c1ccc(-c3ccc(F)cc3F)cc1S2(=O)=O	-	0	0	-	-	-
CC(C)[C@H](NC(=O)[C@@H]1Cc2ccccc2CN1)C(=O)Nc1ccc2c(c1)OCO2	0	0	0	22.9	0	0
Cc1sc(NC(=O)c2ccc(Cl)s2)c(C(N)=O)c1C	103	0	0	68	0	0
COc1ccc(-c2nc(CNS(=O)(=O)c3ccc(C)cc3)cs2)cc1	-	-	0	-	-	-
COc1ccc(OCCSc2nc(N)cc(=O)[nH]2)cc1	0	0	0	0	0	0
Cc1cc(C(=O)CSc2nnc(N)s2)c(C)n1Cc1cccs1	83.0	0	0	57.4	0	0
O=C(NCc1ccccc1Cl)c1ccc2oc(=O)n(Cc3ccccc3)c2c1	-	-	0	-	-	-
N#Cc1nc(COc2cccc(Cl)c2)oc1NCc1ccncc1	0	0	0	18	0	0
COc1ccc([C@H]2CC(=O)C=C(c3ccc4cc[nH]c4c3)C2)cc1	-	0	0	-	-	-
CC1=NN(c2ccc(C(=O)O)cc2)C(=O)CC1	44	0	0	29	0	0
Cc1ccc(-c2nc(C3CCN(S(C)(=O)=O)CC3)no2)cc1	0	0	0	28	0	0
Oc1ccc(/C=C/c2cc(O)cc(O)c2)cc1	20	0	0	26	0	?
COC(=O)c1ccc(NC(=O)CCCC(=O)OCC(=O)c2ccc(Cl)cc2)cc1	-	-	0	-	-	-
O=C(NCC(=O)N1CCN(c2ccccc2O)CC1)c1ccc2c(c1)OCO2	0	0	0	0	0	0
CCc1cc2c(=O)[nH]c(N3CCCC3)nc2s1	+	0	0	28	0	0
Cc1ccccc1C(=O)Nc1ccnn1C1CCN(C(=O)C2CCOC2)CC1 (configuration not stated)	0	0	0	0	0	0
S=c1[nH]c(-c2ccccc2)cn1/N=C/c1ccccc1Br	0	0	?	26.7	-	0
CCN(CC)C(=O)C1=C(C)N(CCC2=CCCCC2)C(=O)C(CC(=O)NCCN2CCOCC2)C1 (configuration not stated)	-	-	0	-	-	-
CCOC(=O)CN(C(=O)CNC(=O)c1cccs1)C(C(=O)NC1CCCC1)c1ccncc1 (configuration not stated)	0	0	0	0	0	0
Cc1oc(-c2ccccc2Cl)nc1CS(=O)(=O)CC(=O)NCc1ccc(F)cc1	-	-	0	-	-	-
CCCC(=O)Nc1nc(-c2ccc3c(c2)CCN3S(C)(=O)=O)cs1	0	0	0	0	0	0
c1ccc(SCc2nc3ccccc3[nH]2)cc1	163	0	0	41	0	0
O=[N+]([O-])c1ccc2nc(-[n+]3c(-c4ccccc4)cc(-c4ccccc4)cc3-c3ccccc3)[nH]c2c1	0	0	0	0	0	0
SMILES	Shiga inhibitor	SARS PLpro yeast	Tb PYK inh	CHX counter	NS1 inh	LmPK inh
Cc1cccc(Cn2c(CN3CCCC(C)C3)nc3c2c(=O)n(C)c(=O)n3C)c1 (configuration not stated)	-	-	0	-	-	-
COc1ccc2cc(CCNC(=O)c3ccc4c(c3)OCO4)c(=O)[nH]c2c1	0	0	0	0	0	0
Cc1ccc(C)c(OCC(=O)N/N=C\c2cccn2C)c1	0	0	0	0	-	0
CCOC(=O)C1CCN(C(=O)CCCOc2ccccc2)CC1	63.8	0	0	36.2	0	0
COC(=O)c1ccc(NC(=O)C2CCN(C(=O)Nc3ccccc3)CC2)cc1	-	0	0	-	-	-
Cc1cs/c(=N\N=C2CCCCC2)n1Cc1ccco1	69	0	0	34	-	0
O=C(NCc1cccs1)c1cc(-c2ccccc2)on1	118	0	0	30	0	0
O=C(Nc1ccc(N2CCOCC2)c(Cl)c1)c1ccc(Cl)cc1	52.5	0	0	32.0	-	0
COc1ccc(/C(C)=N/NC(=O)c2cc(-c3cccnc3)nc3ccccc23)cc1	0	0	0	0	0	0
